From PubChem BioAssay (NCI)
Compounds without any hit were thinned out: in the full panel of roughly 83,000, 20% have a hit.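 Assay: single dose, 48 h. Readout: percent growth (0 = no net growth; negative = cell death). Active: <10.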 Activity calls are given as the source filed them.

What follows are compounds tested on MDA-MB-435 melanoma (assay: NCI-60 one-dose screen, 48 h (100 = growth as untreated, 0 = no growth, -100 = all killed)). Settings: 10 µM.
For `CCCCOC(OCCCC)c1ccccc1`, the growth was 112% (inactive). With `O=C(O)c1cccc([N+](=O)[O-])c1O` the growth was 101% (inactive). For `O=C1c2ccccc2C(=O)N1OCc1ccccc1`, the growth was 110% (inactive). `C[C@@H](c1ccccc1)[C@@H](C(=O)O)c1ccccc1` was tested, and the growth was 104% (inactive). For `CC1=CC(C)(C)NC(=S)N1c1ccc(S(=O)(=O)O)c2cccc(S(=O)(=O)O)c12`, the growth was 106% (inactive). In the case of `CC(=O)OC(OC(C)=O)C1CCCO1` (stereo unspecified), the growth is reported as 108% (inactive). With `c1ccc2c(N3CCCCC3)ncnc2c1` the growth was 109% (inactive). For `S=c1nn[nH]c2ccccc12`, the growth was 120% (inactive). With `O=[N+]([O-])c1ccc(Sc2ccncn2)c([N+](=O)[O-])c1` the growth was 8.62% (active). For `O=c1[nH]c(O)c(/C=C2/C=Nc3ccccc32)[nH]1`, the growth was 102% (inactive). `CC1OC(Oc2c(-c3ccc(O)c(O)c3)oc3cc(O)cc(O)c3c2=O)C(O)C(O)C1O` (stereo unspecified) was tested, and the growth was 111% (inactive). In the case of `Cc1ccc(O)c(C(=O)c2ccccc2)c1`, the growth is reported as 110% (inactive). In the case of `OCC1OC(OC2C(O)C(CO)OC2(CO)OC2OC(CO)C(O)C(O)C2O)C(O)C(O)C1O` (stereo unspecified), the growth is reported as 111% (inactive). With `C[N+](C)(C)C(=O)c1ccccc1` the growth was 114% (inactive). With `O=[N+]([O-])c1ccc(Cl)c(S(=O)(=O)O)c1` the growth was 117% (inactive). For `Cc1cc2ccccc2c(O)c1C#N`, the growth was 108% (inactive). In the case of `COc1ncnc2c1cnn2C`, the growth is reported as 107% (inactive). `NC(C(=O)O)c1ccc([N+](=O)[O-])cc1` (stereo unspecified) was tested, and the growth was 111% (inactive). In the case of `CC(O)COc1ccc(-c2ccccc2)cc1` (stereo unspecified), the growth is reported as 104% (inactive). In the case of `C1CNC(C2=NCCN2)=N1`, the growth is reported as 93.4% (inactive). `CN(C)C(C)(C)CC(C)(C)C` was tested, and the growth was 109% (inactive). `O=[N+]([O-])c1ccc(S(=O)(=O)NN=C2CCCCC2)cc1` was tested, and the growth was 114% (inactive). `C[C@]12CC[C@@H]3c4ccc(OCC(=O)O)cc4CC[C@H]3[C@@H]1CCC2=O` was tested, and the growth was 116% (inactive). For `Nc1ncnc2[nH]ncc12`, the growth was 15.2% (inactive). With `CCCNc1ccc(C2=NCCCN2)cc1` the growth was 95.9% (inactive). In the case of `O=C(N/N=C/c1ccccc1O)Nc1nn[nH]n1`, the growth is reported as 98.3% (inactive). For `Cc1ccc(CCCC(=O)O)c(C)c1`, the growth was 100% (inactive). In the case of `CC(=O)c1cc2c(cc1F)C(C)(C)CCC2(C)C`, the growth is reported as 106% (inactive). With `CN(c1ccccc1)c1ncnc2c1ncn2C` the growth was 106% (inactive). For `CCCCC1(CC)COC(CCC)OC1` (stereo unspecified), the growth was 118% (inactive). With `CCC(C#N)(CC)c1ccccc1` the growth was 104% (inactive). In the case of `FC(F)(F)c1ccc2c(c1)N(CCCN1CCN(C3CC3)CC1)c1ccccc1S2`, the growth is reported as 57.7% (inactive). With `CC1NC(=O)NC1CCCCCC(=O)O` (stereo unspecified) the growth was 117% (inactive). For `COS(=O)(=O)c1ccc(Br)cc1`, the growth was 110% (inactive). For `O=[N+]([O-])c1cccc(N=Nc2ccc(O)cc2O)c1`, the growth was 87.3% (inactive). In the case of `Cc1cc(O)ccc1O`, the growth is reported as 97.7% (inactive). With `CCOc1ccc(Br)cc1/C=N\N=C\c1cc(Br)ccc1OCC` the growth was 103% (inactive).

These compounds were tested on SW-620 colon in the same assay as above. Settings: 10 µM.
In the case of `CCCCOC(OCCCC)c1ccccc1`, the growth is reported as 110% (inactive). With `O=C(O)c1cccc([N+](=O)[O-])c1O` the growth was 105% (inactive). For `O=C1c2ccccc2C(=O)N1OCc1ccccc1`, the growth was 107% (inactive). For `C[C@@H](c1ccccc1)[C@@H](C(=O)O)c1ccccc1`, the growth was 103% (inactive). For `CC1=CC(C)(C)NC(=S)N1c1ccc(S(=O)(=O)O)c2cccc(S(=O)(=O)O)c12`, the growth was 95.2% (inactive). `CC(=O)OC(OC(C)=O)C1CCCO1` (stereo unspecified) was tested, and the growth was 107% (inactive). `c1ccc2c(N3CCCCC3)ncnc2c1` was tested, and the growth was 98% (inactive). `S=c1nn[nH]c2ccccc12` was tested, and the growth was 113% (inactive). `O=[N+]([O-])c1ccc(Sc2ccncn2)c([N+](=O)[O-])c1` was tested, and the growth was 23% (inactive). With `O=c1[nH]c(O)c(/C=C2/C=Nc3ccccc32)[nH]1` the growth was 104% (inactive). In the case of `CC1OC(Oc2c(-c3ccc(O)c(O)c3)oc3cc(O)cc(O)c3c2=O)C(O)C(O)C1O` (stereo unspecified), the growth is reported as 99.8% (inactive). For `Cc1ccc(O)c(C(=O)c2ccccc2)c1`, the growth was 100% (inactive). For `OCC1OC(OC2C(O)C(CO)OC2(CO)OC2OC(CO)C(O)C(O)C2O)C(O)C(O)C1O` (stereo unspecified), the growth was 111% (inactive). For `C[N+](C)(C)C(=O)c1ccccc1`, the growth was 107% (inactive). `O=[N+]([O-])c1ccc(Cl)c(S(=O)(=O)O)c1` was tested, and the growth was 107% (inactive). In the case of `Cc1cc2ccccc2c(O)c1C#N`, the growth is reported as 104% (inactive). For `COc1ncnc2c1cnn2C`, the growth was 105% (inactive). For `NC(C(=O)O)c1ccc([N+](=O)[O-])cc1` (stereo unspecified), the growth was 109% (inactive). `CC(O)COc1ccc(-c2ccccc2)cc1` (stereo unspecified) was tested, and the growth was 103% (inactive). With `C1CNC(C2=NCCN2)=N1` the growth was 100% (inactive). In the case of `CN(C)C(C)(C)CC(C)(C)C`, the growth is reported as 101% (inactive). For `O=[N+]([O-])c1ccc(S(=O)(=O)NN=C2CCCCC2)cc1`, the growth was 114% (inactive). For `C[C@]12CC[C@@H]3c4ccc(OCC(=O)O)cc4CC[C@H]3[C@@H]1CCC2=O`, the growth was 102% (inactive). With `Nc1ncnc2[nH]ncc12` the growth was 17.5% (inactive). For `CCCNc1ccc(C2=NCCCN2)cc1`, the growth was 102% (inactive). In the case of `O=C(N/N=C/c1ccccc1O)Nc1nn[nH]n1`, the growth is reported as 101% (inactive). `Cc1ccc(CCCC(=O)O)c(C)c1` was tested, and the growth was 99.7% (inactive). For `CC(=O)c1cc2c(cc1F)C(C)(C)CCC2(C)C`, the growth was 102% (inactive). For `CN(c1ccccc1)c1ncnc2c1ncn2C`, the growth was 97.9% (inactive). For `CCCCC1(CC)COC(CCC)OC1` (stereo unspecified), the growth was 110% (inactive). For `COc1cc2c3cc1Oc1c(OC)c(OC)cc4c1C(Cc1ccc(O)c(c1)Oc1ccc(cc1)CC3N(C)CC2)N(C)CC4` (stereo unspecified), the growth was -46.8% (active). `CCC(C#N)(CC)c1ccccc1` was tested, and the growth was 104% (inactive). For `FC(F)(F)c1ccc2c(c1)N(CCCN1CCN(C3CC3)CC1)c1ccccc1S2`, the growth was 38.9% (inactive). For `CC1NC(=O)NC1CCCCCC(=O)O` (stereo unspecified), the growth was 105% (inactive). `COS(=O)(=O)c1ccc(Br)cc1` was tested, and the growth was 97.5% (inactive). In the case of `O=[N+]([O-])c1cccc(N=Nc2ccc(O)cc2O)c1`, the growth is reported as 55.7% (inactive). In the case of `Cc1cc(OCCO)cc(C)c1Cl`, the growth is reported as 107% (inactive). In the case of `Cc1cc(O)ccc1O`, the growth is reported as 117% (inactive). For `CCOc1ccc(Br)cc1/C=N\N=C\c1cc(Br)ccc1OCC`, the growth was 101% (inactive).
